# Only a selection was taken, and hits are over-represented in it overall.
# AMPAR-TARP mod: modulators of GluA2-stargazin AMPA receptor complexes, primary screen, cell-based, membrane potential dye | Voltage-dependent calcium channel gamma-2 subunit (Mus musculus) + Glutamate receptor 2 … | HEK293 GluA2+stargazin, membrane potential dye (FDSS), glutamate EC50; hits were called plate by plate, in both directions | calls only at 30 µM | 40,000 tested, 3.5% active;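 active means any of four per-well response measures lying three or more SD from its plate-wide compound average, in either direction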
# GIRK2 activator: activators of NPY4-receptor-primed GIRK2 channels, summary, cell-based, HEK293, thallium flux | G protein-activated inward rectifier potassium channel 2 (Homo sapiens), P48051 | HEK293 GIRK2/NPY4 cells, thallium flux fluorescence | activation (% efficacy), % for hits at 37.5 µM | 34,000 tested, under 10 active;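 active means primary screen hit, no activity in plain HEK293 cells, and in GIRK2-only cells above 5% efficacy rising with concentration; inactive means the rest, including fluorescent compounds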;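 further: efficacy is normalized control-subtracted fluorescence 15 s after thallium addition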
# Target sequence (P48051 whole entry, looked up): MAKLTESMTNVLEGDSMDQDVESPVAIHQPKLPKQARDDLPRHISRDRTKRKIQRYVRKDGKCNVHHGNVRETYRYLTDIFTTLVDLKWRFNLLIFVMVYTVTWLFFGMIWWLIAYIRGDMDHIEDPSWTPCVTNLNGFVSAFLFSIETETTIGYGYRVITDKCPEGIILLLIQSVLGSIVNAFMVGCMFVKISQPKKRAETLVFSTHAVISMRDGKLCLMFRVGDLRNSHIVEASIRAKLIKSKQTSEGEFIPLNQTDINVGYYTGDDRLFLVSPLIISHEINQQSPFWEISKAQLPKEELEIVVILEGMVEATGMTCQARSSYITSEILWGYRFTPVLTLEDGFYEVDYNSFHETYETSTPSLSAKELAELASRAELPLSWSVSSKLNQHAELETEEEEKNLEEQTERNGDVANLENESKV
# Active calls of the source: *; i = inactive; . = not tested or not shown; + = active, no number; ! = not confirmed by another sample.
SMILES,AMPAR-TARP mod,GIRK2 activator
CCOC(=O)CNC(=O)CSc1c(C)cnc2c1c(=O)n(C)c(=O)n2C,i,i
O=S(=O)(NCC1COC2(CCCCC2)O1)c1cccc2ccccc12 (stereo not given),+,.
O=C(Nc1cccc([N+](=O)[O-])c1)C(=O)N1CCN(c2cccc(Cl)c2)CC1,+,.
O=[N+]([O-])c1cc(/C=C/c2ccc3cccc(O)c3n2)ccc1O,+,.
CCN1CCc2c(sc(NC(=O)c3cc4ccccc4o3)c2-c2nc3ccccc3s2)C1,i,.
Cc1cc(C)c(S(=O)(=O)N2CCN(c3cccc(C)c3C)CC2)c(C)c1,+,.
Cc1cc(C)cc(N2C(=O)N(CC(=O)NCc3ccccc3)c3ccccc3S2(=O)=O)c1,i,i
CN(c1ccsc1C(=O)Nc1ccc(F)c(F)c1)S(=O)(=O)c1ccccc1,i,i
COc1cc(/C=C2\SC(=S)N(c3ccc4c(c3)OCO4)C2=O)cc(OC)c1OC,i,.
NC(=O)C1CCN(C(=O)CCc2csc(NS(=O)(=O)c3ccccc3)n2)CC1,i,i
COCCCn1c(N)c(S(=O)(=O)c2cc(C)ccc2C)c2nc3ccccc3nc21,i,i
COCCN1CCC(CNS(=O)(=O)c2cccc(Cl)c2)CC1,i,i
Cc1cc(N2CCC(Cc3ccccc3)CC2)nc(-n2cc([N+](=O)[O-])cn2)n1,i,i
CC1Cc2c(NC(=O)C3CC3)nn(C)c2NC1=O (stereo not given),i,i
CCOC(=O)c1c(SCC(=O)NCCc2ccccc2)nc(=O)[nH]c1C,i,i
CSc1cccc2sc(NC(=O)C3CCCCC3)nc12,i,i
O=C(NCC(c1cccs1)N1CCOCC1)C1CCCCC1 (stereo not given),+,i
COc1ccc(-c2nnc(NC(=O)c3ccc(S(=O)(=O)C(C)C)cc3)o2)cc1OC,+,i
COc1coc(C(=O)Nc2nc3ccc(Cl)cc3s2)cc1=O,+,i
Cc1cc(NC(=O)Cc2cccc3ccccc23)n(C2CCS(=O)(=O)C2)n1 (stereo not given),i,i
Cc1ccc(N2CC(C(=O)Nc3nn(C)c4c3CC(C)C(=O)N4)CC2=O)cc1C (stereo not given),i,i
O=C(CSc1nc(-c2ccccc2)[nH]c1S(=O)(=O)c1ccccc1)NC1CCCC1,i,i
Cc1onc(-c2ccccc2Cl)c1C(=O)N1CCC(c2ccsc2)CC1,+,i
CCOc1ccc2nc(N(Cc3ccncc3)C(=O)/C=C/c3cccc([N+](=O)[O-])c3)sc2c1,i,i
Cc1ccc(-n2ncc3c(=O)n(CC(=O)N4CCc5ccccc54)cnc32)c(C)c1,+,.
SMILES,AMPAR-TARP mod,GIRK2 activator
Cc1cc(N2CCN(Cc3ccccc3)CC2)nc(-n2cc([N+](=O)[O-])cn2)n1,+,i
COC(=O)C1CCN(C(=O)c2cc3c(=O)n(C)c(=O)n(C)c3s2)CC1,i,i
Cc1ccc(S(=O)(=O)N(CC(O)CNCCC(=O)O)c2ccc(F)cc2)cc1 (stereo not given),i,i
CC(C)N1CCc2c(sc(NC(=O)c3nc4ccccc4s3)c2-c2nc3ccccc3s2)C1,i,.
CCn1c(-n2nc(C)cc2C)nc2c1c(=O)n(CCOC)c(=O)n2C,i,.
CCN1CCc2c(sc(NC(=O)c3ccc(C)c(C)c3)c2-c2nc3ccccc3s2)C1,i,.
Cn1c(O)c(N=Nc2nc3c(c(=O)n(Cc4ccccc4)c(=O)n3C)n2C)c(=O)n(C)c1=O,+,.
CN1C(=O)C2C(c3ccc([N+](=O)[O-])cc3)NN(C)C2C1=O (stereo not given),+,.
COc1cccc2sc(N(Cc3cccnc3)C(=O)c3cc(C)nn3C)nc12,i,i
CCCN1C(=O)NC2(CCN(C(=O)C3CCCCC3)CC2)C1=O,i,i
CC1Cc2cc(-c3cc(CC(=O)NCc4cc(-c5cccs5)on4)no3)ccc2O1 (stereo not given),i,i
Cc1ccc(S(=O)(=O)N2CCC3(CC2)C(=O)N(C)C(=O)N3C)c(C)c1,i,i
Cc1ccc(C)c(Sc2cc(N3CCC(C(=O)NCC4CCCO4)CC3)ncn2)c1 (stereo not given),+,i
CCn1c(=O)c2c(nc3n(-c4ccc(OC)cc4)c(C)c(C)n23)n(C)c1=O,i,.
COc1ccccc1C1(CNC(=O)Nc2cccc(C(F)(F)F)c2)CCOCC1,i,i
O=C(c1ccco1)N1CCc2ccc(NS(=O)(=O)Cc3ccccc3)cc21,i,i
Cc1ccc(-c2csc(NC(=O)c3ccc(S(=O)(=O)C(C)C)cc3)n2)cc1,i,.
Cn1c(=O)c2cc(C(=O)NCCN3CCOCC3)sc2n(C)c1=O,+,i
COCCn1c(SCc2ccccc2)nnc1-c1cn(C)nc1OC,i,i
Cc1ccc(CC(=O)Nc2nnc(-c3ccccc3Cl)o2)cc1,i,i

# Source: PubChem
